In all, about 53,000 compounds went through this assay and about 900 (1.7%) showed an effect of 50% or more. The sample as a whole holds a higher share of strong results than the screen did.
system: Mycobacterium tuberculosis; experiment: Cornell - Phenotypic assay to identify agents that inhibit growth of Mycobacterium tuberculosis; assay type: functional; design: scale not given: direction of the effect not stated beside the values; conditions: 10 mM as filed; unlikely as a test dose

SMILES	Percent Effect
CC(C)N(CCNc1nc(C2CCCC2)nc2c1cnn2C)C(C)C	95.65%
COCCS(=O)(=O)c1ncc(CN(C)CC(C)C)n1Cc1ccccc1	-3.776%
CCCc1nc(N2CCCCCC2)c2c(n1)c(C)nn2CC	68.4%
Cc1cc(NC(=O)c2nc(N3CCCC3)ncc2Cl)nc(C(C)C)n1	24.2%
CC1(C)CC(N2Cc3nc(N)ncc3C2=O)CC(C)(C)N1	5.443%
CCc1nc(C2CCCN2C(=O)c2cc(Cl)c[nH]2)no1 (centres undefined)	23.06%
Cc1ccccc1CC(=O)N1CCCn2cncc2C1	-17.85%
Cn1ccc2c(NC(=O)Cn3ncc4c(c3=O)CCCCC4)cccc21	7.683%
CCc1ncc(C(=O)N(C)C(C)c2ccc3c(c2)OCCO3)cn1 (centres undefined)	-2.31%
O=C(CN1CC(c2nc(C3CC3)no2)C1)N1CCOCC1.O=C(O)C(=O)O	59.8%
CCCc1cc(=O)[nH]c(-n2nc(C3CC3)cc2N)n1	107.6%
Cc1nc(N2CCOCC2)nc2c1CCN(Cc1cccnc1)CC2.O=C(O)C(F)(F)F	26.93%
CNc1nc(C(=O)NCc2cccnc2N(C)C2CCCCC2)cs1	51.53%
Cc1ccc(S(=O)(=O)Nc2cccnc2O)cc1C	-38.51%
CCOc1ccc(Br)cc1-c1cc(N)[nH]n1.Cl	-17.72%
CCc1cc(N(C)Cc2ccncn2)n2nc(C)c(C)c2n1	59.71%
Cc1cc(C)n(CC2CN(CCC(=O)NC3CCCCC3)CCO2)n1 (centres undefined)	-4.136%
COCCN1CCC2(CCN(Cc3ccc(OC)cc3)CC2)C1=O.O=C(O)C(F)(F)F	-13.5%
Cc1nc(O)cc(C2(C)CCCNC2)n1.Cl (centres undefined)	37.37%
O=C1CCNc2cc3c(cc2CN1CC1CC1)OCO3	-9.17%
COCc1cccc(NCc2cccnc2)c1	-54.85%
N#Cc1nc(COc2ccc3c(c2)OCO3)oc1NC1CCCCC1	58.43%
CC(C)c1nn(C)c(N(C)C)c1CNC1CCC(O)CC1 (centres undefined)	21.48%
CCSCCNc1cc(C)nc2c(C)c(C)nn12	75.01%
CN(C)c1nccc(N2CCO[C@H]3CN(Cc4ccsc4)C[C@H]32)n1.O=C(O)C(F)(F)F	57.1%
COc1ccc(N(C(=O)c2cnc(C)cn2)C(C)C)cc1F	-10.07%

SMILES	Percent Effect
COCCN1C(=O)CC(N2CCN(c3ccc(OC)cc3)CC2)C1=O (centres undefined)	55.38%
c1ccc2c(c1)CCN(c1nc(-c3ccncc3)nc3c1CCNC3)C2	18.38%
COc1ccc(N2CCN(C(=O)Cn3nc(C)c(Cl)c3C)CC2)cc1	54.85%
Cc1c(C(=O)NC(C)C(C)C)nnn1-c1cccc2c1CCN(C)C2 (centres undefined)	4.546%
Nc1nc2nc(C3CCN(C(=O)c4cscn4)C3)ccc2s1 (centres undefined)	-97.96%
CC(C)c1ncc2c(n1)CN(Cc1nc(-c3cccs3)no1)CC2	53.42%
CC(C)S(=O)(=O)CC(=O)NCC(Cc1ccc(F)cc1)C(N)=O (centres undefined)	7.629%
O[C@@H]1C[C@H]2CN(Cc3ccccc3Cl)[C@H](Cc3ccccc3)CN2C1	13.61%
O=C(c1ccno1)N1CCn2cc(CN3CCCCC3)nc2C1	6.548%
CCn1c(C)cc(C(=O)N2CCC(Nc3cccnn3)CC2)c1C	7.118%
Cc1cccc(NC2CCN(C(=O)Nc3cc(C)on3)CC2)n1	-41.3%
CCN(C(=O)Cc1ccc(NCc2ncc[nH]2)cc1)c1ccccc1	52.94%
O=C1C(CS(=O)(=O)Nc2ccc(Cl)cc2)=NC(=O)n2cccc21	11.65%
CCCC(O)CN1CC(C)(C)CN(C(=O)c2ccccc2)CC1=O (centres undefined)	6.323%
O=C(c1cc(C2CC2)[nH]n1)N1CCN(Cc2ccsc2)CC1	6.464%
Fc1ccc(F)c(CN2CCC(c3cnccn3)CC2)c1	-8.862%
CCOc1cccc2c1OCC(=O)N(c1ccc3c(c1)OCO3)C2	-8.978%
O=c1[nH]c2c(-c3ccccn3)nsc2c(=O)n1CC1CCCO1 (centres undefined)	-0.9245%
Fc1cc(Oc2ccc(C(F)(F)F)cn2)cc(F)c1CN1CCCC1	17.52%
CNc1cccc(C2CN(C(=O)c3c[nH]cn3)CCO2)n1 (centres undefined)	6.6%
O=C(CC1CCCC1)NCCS(=O)(=O)N1CCN(c2ccccn2)CC1	-6.415%
Cc1noc2ncc(S(=O)(=O)N3CCCC(C)(C)CC3)cc12	49.9%
Cc1cc(N2CCC(Cc3ccccc3)CC2)ncn1	22.55%
CCC(=O)c1ccccc1NN1c2ccccc2C(=O)C1(C)OC (centres undefined)	13.72%
COCCN(C)C[C@@H]1CN(C(=O)c2ccc(OC)c(F)c2)C[C@@H]1CO	3.272%
CC(C)n1ccc(CN2CCN(c3cc(NC4CC4)nc(N)n3)CC2)c1	13.37%

SMILES	Percent Effect
Nc1cc(-c2nccnc2N2CCCC2)c2cc[nH]c2n1	-1.136%
CN1CCO[C@H]2CN(C(=O)c3ccoc3)C[C@H]21.O=C(O)C(F)(F)F	6.414%
C[C@@H]1CN(c2cccnn2)CC[C@@]1(O)C1CCOCC1	-7.399%
CN(CC(=O)NC(Cc1ccsc1)c1cccnc1)Cc1ccccn1.Cl (centres undefined)	-48.97%
CS(=O)(=O)N1CCN(c2cc(N3CCCC3CO)ncn2)CC1 (centres undefined)	0.6089%
CCc1ccc(-c2ncc3c(n2)N(C)CCN(CCN(C)C)C3=O)cc1	13.52%
Cc1cc(CN2CCN(S(=O)(=O)c3c(C)c(Cl)cc(C)c3Cl)CC2)on1	15.46%
CCCS(=O)(=O)N1CCCC(c2nc(-c3ccccc3)c[nH]2)C1 (centres undefined)	56.46%
Cc1cccc(NC2CCN(C(=O)Nc3ccncc3)CC2)n1	-35.06%
CCn1ccc(-c2cc(NCCCOc3ccccc3C)nc(C)n2)n1	93.67%
CN(C)CCN1CCC2(CC1)CN(c1cccnc1)C(=O)CO2	-2.61%
O=C(NCc1ccccc1CN1CCOCC1)c1ccc(Br)cc1F	8.243%
Cl.O=C(NCCn1nc(C2CCNC2)c2cccnc21)C1CC1 (centres undefined)	-8.257%
Cc1nc(CNC(=O)c2cc(Cn3ccnc3C(C)C)[nH]n2)sc1C	-7.755%
CN1CCN(C(=O)CCn2ncc3ccccc32)CC(C(N)=O)C1 (centres undefined)	40.84%
COc1ccc(-c2nc(CCNCc3ccncc3)co2)cc1	44.79%
COc1ccc(OCc2cc(C(=O)N3CC=CC3)n[nH]2)c(Cl)c1	40.41%
c1ccc(-c2cc(CN3C[C@@H]4CC[C@H](C3)N(CC3CC3)C4)on2)cc1	34.91%
CC(C)CCNC(=O)c1csc(NC2CC2)n1	27.3%
COc1ccc(-c2nc(CN3CC(n4cc(C)cn4)C3)no2)cc1	55%
O=C1CCC2(CCN(Cc3cscn3)CC2)CN1CCCO	5.461%
O=C(O)C(F)(F)F.c1cnc(N2CCC3(COCc4cnc(-c5cccnc5)nc43)C2)nc1 (centres undefined)	-17.47%
Cc1csc(N2CCN(Cc3cccnc3)CC2C)n1 (centres undefined)	17.54%
O=C(NC1CCCN(c2ccccn2)C1)C1(c2ccccc2F)CC1 (centres undefined)	-27.34%
CC1CN(c2ccc(NC(=O)Cn3cccn3)cc2)CCO1 (centres undefined)	-5.599%
OCCN1CCC(c2csc(Nc3cnccn3)n2)CC1	-21.31%

SMILES	Percent Effect
CCCSc1ncccc1C(=O)NCc1ccc(N(C)C)cc1	-11.44%
CC(C)C(=O)NCCc1cc2nc(-c3ccncc3)ccn2n1	-48.83%
Cc1nccn1CCCn1cncc1-c1ccc2c(c1)CCCN2C.Cl	0.2069%
COCc1cc(N2CCN(C3CCCCC3)CC2)n2nccc2n1	6.435%
CCc1nc(NS(=O)(=O)c2cccc(F)c2C)no1	37.51%
O=C(NCCC(=O)N1CCCC1)c1ccc(SCc2cccnc2)cc1	35.93%
CC(c1nc(C(C)(C)C)no1)N1CCN(C(=O)CN2CCOCC2)CC1 (centres undefined)	8.353%
Cc1nc(NCC2CC2)nc2c1COCC21CCN(CC(=O)N(C)C)C1 (centres undefined)	-16.56%
O=S(=O)(NCCNc1cc(-n2cccc2)ncn1)c1cccs1	51.47%
CN(Cc1noc(-c2ccccc2)n1)C(=O)CSc1nnc(N)s1	-22.54%
Cc1ncc2c(n1)C1(CCN(C(=O)C3CC3)CC1)OCC2.Cl	55.8%
Cc1nn(C)c(C)c1CNC1CCOc2ccccc21 (centres undefined)	106.6%
COC(=O)Cc1cccc(NC(=O)Cc2ccon2)c1	10.84%
Cc1nc(CN2CCCN(Cc3nc4c(F)cccc4[nH]3)CC2)no1	-62.54%
CC1c2cccn2CCN1C(=O)CCCc1nc(-c2ccco2)no1 (centres undefined)	8.285%
COc1cc(N2C[C@H]3CN(Cc4ccccn4)C[C@H]3C2)ncn1.O=C(O)C(F)(F)F	8.566%
CC(C)COC(=O)N1CC(=O)N(CCCc2ccccc2)CC(O)C1 (centres undefined)	6.947%
CCCn1ncc(-c2ccnc(N[C@@H]3C[C@@H]4CC[C@H]3C4)n2)c1C	88.15%
Cc1cc(C)n(CC(=O)N2CCCCC2CCN2CCCC2=O)c(=O)n1 (centres undefined)	8.917%
CNC(=O)NCC1CCC2(CCN(C(=O)c3ccccc3)CC2)CO1 (centres undefined)	2.943%
CNC(=O)CC1CCN(C(=O)NCc2cn3c(C)cccc3n2)CC1	20.05%
Cc1cc(NS(=O)(=O)c2cccs2)ccc1-n1cccc1C(=O)O	31.6%
CCOc1cccc(COC(=O)c2cc(C)on2)n1	56.01%
CCC(NC(=O)Nc1ccc(OC)c(C)c1)c1noc(C)n1 (centres undefined)	-4.83%
CC(=O)N1CCC1c1nc(-c2ccc(C)s2)no1 (centres undefined)	7.935%
O=C(NCC(O)c1ccccc1)Nc1cccs1 (centres undefined)	59.31%

Source: ChEMBL document CHEMBL3988442, “University of Dundee, Small-Polar-MMV Screening Library” (2021)
